Results filed as inconclusive are left out. A call without a number means that no potency is given here. Active and inactive are the calls of the source. Unless noted, the call rests on the fitted dose curve; in most records, active means well fitted curve in the direction sought with a large enough effect in the repeat runs; inconclusive means weak or mixed curves; inactive means no such curve, though single readings can be large; an effect the other way counts as inactive or inconclusive.
Columns and labels:
[1] = qHTS assay to identify small molecule agonists of the vitamin D receptor (VDR) signaling pathway - cell viability counter screen (AID 743224); further: nearly all actives have a fitted effect of over 50% in size; further: potency means the concentration at half of the fitted maximal effect
How it was run: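 Plated VDR-bla cells (4 h, 37C) received compound, incubated 16 h, then LiveBLAzer substrate 2 h RT; CellTiter-Glo added afterwards, luminescence read at 30 min.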

[2] = qHTS assay to identify small molecule antagonists of the vitamin D receptor (VDR) signaling pathway - cell viability counter screen (AID 743225); further: nearly all actives have a fitted effect of over 50% in size; further: potency means the concentration at half of the fitted maximal effect
How it was run: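 Luminescent cell viability (CellTiter-Glo) in VDR-bla HEK 293T cells after 16 h compound exposure at 37C in the presence of 3 nM final 1-alpha,25-dihydroxy vitamin D3.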

[3] = qHTS assay to identify small molecule agonists of the NFkB signaling pathway (AID 1159509; active means well fitted curve in the direction sought with a large enough effect in the signal ratio in the repeat runs, not every such curve was filed as active; the % refers to the signal ratio; further: series mostly up to about 61 µM)
How it was run: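 NFkB-bla ME-180 cells carry a beta-lactamase reporter under an NF-kB response element. They were plated overnight, then exposed to compounds for 5 h at 37 C. Read-out is LiveBLAzer FRET after 1.5 hr at room temperature (405 nm excitation; 460/530 nm emission).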

[4] = qHTS assay to identify small molecule agonists of the NFkB signaling pathway - cell viability counter screen (AID 1159515; calls by dose curve; further: series mostly up to about 61 µM; nearly all actives have a fitted effect of over 55% in size)
How it was run: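 Using the same wells as the NFkB reporter read, ME-180 NFkB-bla cells given compounds for 5 hr were assessed for viability via CellTiter-Glo, with luminescence taken after a 30 min room-temperature incubation.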

[5] = qHTS assay to identify small molecule agonists of the endoplasmic reticulum stress response signaling pathway (AID 1159516; active means well fitted activation curve with a large enough effect in the signal ratio in the repeat runs, not every such curve was filed as active; the % refers to the signal ratio)
How it was run: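 An ESRE-bla HeLa cell assay: compounds were pin-transferred from DMSO onto overnight-plated cells and left 5 hr at 37 C. Substrate was then loaded for 2 hr at room temperature before reading fluorescence at 460 nm and 530 nm.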

[6] = qHTS assay to identify small molecule antagonists of the retinoid-related orphan receptor gamma (ROR-gamma) signaling pathway - cell viability counter screen (AID 1159520); further: nearly all actives have a fitted effect of over 50% in size; further: potency means the concentration at half of the fitted maximal effect
How it was run: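 Tet-on ROR gamma CHO cells (1,000/well) were plated 4 hr, given compounds in DMSO for 2 hr at 37 C, then induced with 1 uM final doxycycline for 16 hr. Viability was read as ATP by CellTiter-Glo luminescence after 30 min.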

[7] = qHTS assay to identify small molecule agonists of the AP-1 signaling pathway - cell viability counter screen (AID 1159525; calls by dose curve; further: nearly all actives have a fitted effect of over 55% in size; further: potency means the concentration at half of the fitted maximal effect)
How it was run: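 ME-180 AP-1-bla, 2500 cells/well, Opti-MEM + 0.5% dialyzed FBS; overnight 37 °C; cpd 15-pt titration, 5 h 37 °C; CellTiter-Glo 30 min RT; luminescence read; normalised to TOAB and DMSO controls.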

[8] = qHTS assay to identify small molecule agonists of the endoplasmic reticulum stress response signaling pathway - cell viability counter screen (AID 1159517; calls by dose curve; further: nearly all actives have a fitted effect of over 50% in size; further: potency means the concentration at half of the fitted maximal effect)
How it was run: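 CellTiter-Glo was added to wells already read for beta-lactamase FRET, and luminescence was recorded 30 min later. Cells: ESRE-bla HeLa, 1,500 per well, compound exposure 5 hr at 37 C.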

[9] = qHTS assay to identify small molecule agonists of the AP-1 signaling pathway (AID 1159526; calls by dose curve)
[10] = qHTS assay to identify small molecule agonists of the RXR signaling pathway - cell viability counter screen (AID 1159529); further: nearly all actives have a fitted effect of over 50% in size; further: potency means the concentration at half of the fitted maximal effect
How it was run: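 Same-well viability check after the LiveBLAzer FRET read: CellTiter-Glo added, luminescence measured after 30 min at room temperature. Reporter HEK 293T cells had been treated with compounds for 16 hr following a 5 hr preincubation.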

[11] = qHTS assay to identify small molecule antagonists of the retinoid acid receptor (RAR) signaling pathway - cell viability counter screen (AID 1159551); further: nearly all actives have a fitted effect of over 35% in size
How it was run: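 Retinol-stimulated (1 uM final) C3RL4 cells, compound 6 h, 37 C; readout CellTiter-Glo luminescence (ATP) after 30 min RT incubation.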

[12] = qHTS assay to identify small molecule agonists of the retinoic acid receptor (RAR) signaling pathway (AID 1159553)
How it was run: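 Reporter readout comes from luciferase under RARE control in C3RL4 cells; compound exposure lasts 6 hr at 37 C in 5% CO2, and luminescence is recorded following a 30 min room-temperature incubation with reagent.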

[13] = biological target: Retinoic acid receptor RXR-alpha (Homo sapiens) (UniProt P19793); assay: qHTS assay to identify small molecule agonists of the RXR signaling pathway (AID 1159527; calls by dose curve; further: nearly all actives have a fitted effect of over 35% in size)
Sequence of Retinoic acid receptor RXR-alpha (Homo sapiens) (P19793 whole entry, looked up): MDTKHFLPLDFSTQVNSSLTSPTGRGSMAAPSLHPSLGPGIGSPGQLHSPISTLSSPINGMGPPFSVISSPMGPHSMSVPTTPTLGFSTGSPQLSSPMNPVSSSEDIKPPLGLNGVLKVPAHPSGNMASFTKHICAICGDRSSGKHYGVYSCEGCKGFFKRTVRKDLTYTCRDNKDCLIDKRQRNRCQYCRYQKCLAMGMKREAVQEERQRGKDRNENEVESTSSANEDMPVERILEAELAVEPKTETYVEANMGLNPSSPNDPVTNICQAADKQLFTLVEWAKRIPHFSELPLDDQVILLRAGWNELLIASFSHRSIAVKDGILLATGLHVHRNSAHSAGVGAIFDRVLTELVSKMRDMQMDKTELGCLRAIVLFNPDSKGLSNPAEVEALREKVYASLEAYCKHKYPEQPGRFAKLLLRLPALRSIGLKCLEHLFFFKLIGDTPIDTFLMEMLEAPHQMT
How it was run: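 Beta-lactamase reporter assay, agonist format. Engineered HEK 293T line, charcoal-stripped FBS at 2%, overnight (16 hr) exposure, fluorescence at 460 and 530 nm after 405 nm excitation.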

[14] = qHTS assay to identify small molecule antagonists of the retinoic acid receptor (RAR) signaling pathway (AID 1159552; further: nearly all actives have a fitted effect of over 50% in size; further: potency means the concentration at half of the fitted maximal effect)
How it was run: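 Readout: luciferase luminescence, 30 min post-reagent at RT. Setup: C3RL4 RARE reporter cells, compounds plus retinol 1 uM final, 6 hr incubation at 37 C and 5% CO2.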

[15] = biological target: Nuclear receptor ROR-gamma (Homo sapiens) (UniProt P51449); assay: qHTS assay to identify small molecule antagonists of the retinoid-related orphan receptor gamma (ROR-gamma) signaling pathway (AID 1159521; further: nearly all actives have a fitted effect of over 50% in size; further: potency means the concentration at half of the fitted maximal effect)
How it was run: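 CHO cells expressing RORγ under a TET-on promoter, luciferase under RORE control. Dox 1 uM final, 16 h; compounds added 2 h prior. Luminescence decrease measured.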

[16] = qHTS assay to identify small molecule antagonists of the estrogen related receptor (ERR) signaling pathway - cell viability counter screen (AID 1224818);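 further: series mostly up to about 46 µM; viability measured after 17.5 h of compound exposure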
How it was run: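 After a 6 h pre-incubation, ERR cells were dosed by pin tool with compounds, positive/negative controls or DMSO alone. Following 17.5 h at 37 C and 30 min with CellTiter-Fluor, fluorescence was recorded.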

[17] = qHTS assay to identify small molecule antagonists of the estrogen related receptor (ERR) signaling pathway (AID 1224819)
How it was run: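 Luminescence readout (One-Glo, 30 min, RT) of ERR cell line after 18 h compound exposure at 37 C; cells seeded 2,000/well, pre-incubated 6 h, compounds pinned from DMSO stocks.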

[18] = qHTS assay to identify small molecule agonists of the estrogen related receptor (ERR) signaling pathway (AID 1224820)
How it was run: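 ERR reporter cell line (from NTP), 2,000 cells/well, incubated 6 h before compound addition, then 18 h at 37 C. Luminescence measured 30 min after One-Glo reagent at room temperature.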

[19] = qHTS assay to identify small molecule antagonists of the estrogen related receptor signaling pathway with the pleiotropic PPARgamma coactivator (PGC) cell viability counter screen (AID 1224822;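 further: series mostly up to about 46 µM; viability read after 17.5 h compound exposure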)
How it was run: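 PGC/ERR cells were plated at 2,000 per well and allowed 6 h to settle before compound addition. Following 17.5 h at 37 C, CellTiter-Fluor reagent was added and fluorescence was read 30 min later.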

[20] = qHTS assay to identify small molecule agonists of the estrogen related receptor signaling pathway with the pleiotropic PPARgamma coactivator (PGC) (AID 1224823)
How it was run: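 PGC/ERR reporter cells seeded 6 h, then exposed to compounds (23 nL in DMSO) for 18 h at 37 C. One-Glo luciferase luminescence read after 30 min at room temperature.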

Compound | Potency [1] | Potency [2] | outcome [3] | Potency [4] | outcome [5] | Potency [6] | Potency [7] | Potency [8] | outcome [9] | Potency [10] | Potency [11] | Potency [12] | Potency [13] | Potency [14] | Potency [15] | outcome [16] | outcome [17] | outcome [18] | Potency [19] | outcome [20]
CC(=O)c1cc2c(cc1C)C(C)(C)C(C)CC2(C)C (centres undefined) | 49 µM (active) | inactive | inactive | inactive | inactive | inactive | 49 µM (active) | – | – | – | – | – | – | – | – | – | – | – | – | –
Cc1c(F)c(F)c(COC(=O)C2C(/C=C(\Cl)C(F)(F)F)C2(C)C)c(F)c1F (centres undefined) | inactive | inactive | inactive | inactive | inactive | inactive | – | inactive | inactive | inactive | inactive | inactive | – | – | – | – | – | – | – | –
Clc1cc(Cl)c(Cl)c(Cl)c1 | inactive | inactive | inactive | inactive | inactive | inactive | inactive | – | inactive | inactive | inactive | inactive | inactive | inactive | – | – | – | – | – | –
NCCCNCCCN | – | 49.7 µM (active) | inactive | inactive | inactive | inactive | inactive | – | inactive | – | inactive | – | – | – | – | – | – | – | – | –
Cc1ccc(N)cc1C | inactive | inactive | inactive | inactive | inactive | inactive | inactive | – | inactive | inactive | inactive | – | inactive | inactive | inactive | – | – | – | – | –
CN(N=O)c1ccc([N+](=O)[O-])cc1 | inactive | – | inactive | inactive | inactive | inactive | inactive | – | inactive | inactive | inactive | inactive | inactive | inactive | inactive | – | – | – | – | –
COCCOCCO | – | inactive | inactive | inactive | inactive | inactive | – | – | – | – | inactive | – | – | – | inactive | inactive | inactive | inactive | inactive | inactive
CO/C=C(/C(=O)OC)c1ccccc1COc1cccc(C(F)(F)F)n1 | – | – | inactive | inactive | inactive | – | inactive | inactive | inactive | inactive | – | inactive | – | – | 0.769 µM (active) | – | – | – | – | –
CC(Cl)C(C)Cl (centres undefined) | inactive | inactive | inactive | inactive | inactive | inactive | – | – | inactive | inactive | inactive | – | inactive | inactive | inactive | – | – | – | – | –
O=C1C(Cl)C(CCl)CN1c1cccc(C(F)(F)F)c1 (centres undefined) | inactive | inactive | inactive | inactive | inactive | – | inactive | inactive | inactive | – | inactive | – | – | – | – | – | – | – | – | –
COC(=O)C(C)N(C(=O)Cc1ccccc1)c1c(C)cccc1C (centres undefined) | inactive | inactive | inactive | inactive | inactive | inactive | inactive | inactive | inactive | – | inactive | – | – | inactive | – | – | – | – | – | –
Brc1ccccc1 | inactive | inactive | inactive | inactive | inactive | inactive | inactive | – | inactive | – | inactive | – | inactive | inactive | inactive | – | – | – | – | –
Cc1cc(=O)[nH]o1 | inactive | inactive | inactive | inactive | inactive | inactive | inactive | – | inactive | inactive | inactive | – | inactive | – | inactive | – | – | – | – | –
C=COC(C)=O | inactive | inactive | inactive | inactive | – | inactive | inactive | inactive | inactive | inactive | inactive | inactive | inactive | inactive | inactive | – | – | – | – | –
O=NN1CCCCCC1 | inactive | inactive | inactive | inactive | – | inactive | inactive | inactive | inactive | – | inactive | – | – | inactive | inactive | – | – | – | – | –
c1ccc(CN2CCNCC2)cc1 | inactive | inactive | inactive | inactive | – | inactive | inactive | inactive | inactive | – | inactive | – | inactive | inactive | – | – | – | – | – | –
CCCN(CCC)c1c([N+](=O)[O-])cc(S(C)(=O)=O)cc1[N+](=O)[O-] | inactive | inactive | inactive | inactive | – | inactive | inactive | inactive | inactive | inactive | inactive | inactive | – | – | – | – | – | – | – | –
O=C(NCc1cccnc1)Nc1ccc([N+](=O)[O-])cc1 | inactive | – | inactive | inactive | – | inactive | inactive | inactive | inactive | – | inactive | inactive | – | inactive | inactive | – | – | – | – | –
O=Cc1ccc2c(c1)OCO2 | inactive | inactive | inactive | inactive | – | inactive | inactive | inactive | inactive | – | inactive | inactive | – | inactive | inactive | – | – | – | – | –
COC(=O)C(Br)CBr (centres undefined) | inactive | inactive | inactive | inactive | – | – | inactive | inactive | inactive | inactive | inactive | inactive | inactive | inactive | inactive | – | – | – | – | –
O=C(CBr)OCc1ccccc1 | inactive | – | inactive | inactive | – | inactive | inactive | inactive | – | inactive | inactive | – | inactive | inactive | – | – | – | – | – | –
CC(C)(OO)c1ccccc1 | 54.9 µM (active) | – | inactive | inactive | – | – | inactive | 43.6 µM (active) | inactive | inactive | inactive | inactive | – | inactive | – | – | – | – | – | –
O=C1C(=O)c2cccc3cccc1c23 | – | inactive | inactive | inactive | – | – | – | inactive | – | – | inactive | – | – | – | – | – | – | – | – | –
II | inactive | inactive | inactive | inactive | – | 30.6 µM (active) | – | inactive | – | 6.92 µM (active) | – | inactive | – | 68.6 µM (active) | – | – | – | – | – | –

From PubChem BioAssay (Tox21)
